# Laboratory results taken from PubChem BioAssay (NCI).
# The panel holds about 79,000 compounds, 15% with a hit somewhere; the sample as a whole holds those more often. Unmarked numbers belong to inactive results. Activity calls are given as the source filed them. Cut-off read from the data, not from the text of the source: active = growth inhibition above about 70%; inactive = the rest.
# Legend:
# [1] = NCI Yeast Anticancer Drug Screen. Data for the rad50 strain (AID 155);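 note: 0% = growth of vehicle-only cultures of the same strain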; conditions: S. cerevisiae rad50 strain growth inhibition; at 50.0 µM; hits give high values
# Summary of the method: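 Growth of the mutant yeast was measured after compound exposure and referenced to vehicle-treated cultures.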
# [2] = NCI Yeast Anticancer Drug Screen. Data for the mec2-1 strain (AID 157); conditions: S. cerevisiae mec2-1 strain, at 50.0 µM, hits give high values
# Summary of the method: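 Each compound was tested on mec2-1 yeast, a strain altered in DNA damage repair or cell cycle control. Growth inhibition is reported relative to vehicle.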
# [3] = NCI Yeast Anticancer Drug Screen. Data for the sgs1 mgt1 strain (AID 161);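 note: 0% = growth of cultures given vehicle only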; conditions: S. cerevisiae sgs1 mgt1 strain, at 50.0 µM, hits give high values
# Summary of the method: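 Test agents were incubated with a DNA-repair-mutant yeast strain. Growth was then read and compared against vehicle-treated controls.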
# [4] = NCI Yeast Anticancer Drug Screen. Data for the cln2 rad14 strain (AID 165);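 note: 0% = growth equal to vehicle treated cultures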; conditions: S. cerevisiae cln2 rad14 strain, at 50.0 µM, hits give high values
# Summary of the method: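 Test compounds were added to cln2 rad14 yeast cultures; inhibition of growth was then determined by comparison with vehicle treatment.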
# [5] = NCI Yeast Anticancer Drug Screen. Data for the bub3 strain (AID 167); conditions: S. cerevisiae bub3 mutant strain, at 50.0 µM, hits give high values
# Summary of the method: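 Whole-cell yeast assay. The mutant strain was incubated with compounds, and growth inhibition was determined by comparison with vehicle-treated cells.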
# [6] = NCI Yeast Anticancer Drug Screen. Data for the mlh1 rad18 strain (AID 175); conditions: S. cerevisiae mlh1 rad18 strain growth inhibition; at 50.0 µM; hits give high values
# Summary of the method: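 Inhibition values reflect reduced growth of mutant yeast versus vehicle-treated controls following compound exposure; the mutations affect DNA damage repair.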
SMILES,growth inhibition [1],growth inhibition [2],growth inhibition [3],growth inhibition [4],growth inhibition [5],growth inhibition [6]
C=CCC(C#N)C1=CCCCC1 (configuration not stated),-6.85%,-26.6%,-12.4%,-4.3%,-23.6%,-5.75%
O=c1[nH]cc(Cl)cc1[N+](=O)[O-],10.8%,3.95%,-1.4%,2.3%,-17.8%,1.7%
O=c1[nH]cnc2c1cnn2-c1ccccc1,17.1%,5.3%,9.7%,3.85%,-2.05%,22.4%
CC(NNC(=O)c1ccncc1)c1ccc(Cl)cc1Cl (configuration not stated),-19.9%,9.15%,-21.6%,22.6%,13.8%,-16.1%
CC(=O)[O][Ga]([Cl])[O]C(C)=O,22.2%,27.2%,34.1%,34.3%,30.3%,14.3%
CC1=Nc2ccc(C)cc2N=C(C)C1,11.4%,4.1%,7.2%,-29.4%,22.4%,-1.6%
c1ccc2cc(CCc3cc4ccccc4cn3)ncc2c1,10.2%,11.4%,7%,-16.1%,24.4%,25.6%
NCCCNC/C=C/CNCCCN,25.8%,-0.5%,2.7%,11.2%,-0.8%,-2.45%
Cc1[nH]c(=S)[nH]c(=O)c1CCC(C)C,9.5%,14.8%,14.1%,52.1%,37.8%,6.5%
CCOc1ccc(NC(=S)NC=C(C#N)C#N)cc1,-17.8%,-12.6%,-9.55%,-4.9%,7.75%,-5.75%
Clc1ccc(Cl)s1,34.5%,3.55%,20.3%,18.6%,14%,26.1%
CCOC(=O)C(C)(C(C)=O)c1nc(=S)[nH]c(=S)[nH]1 (configuration not stated),4.2%,7.55%,2.1%,-19.8%,7.25%,-5.1%
COc1ccc([C@@]23Oc4cc(OC)cc(OC)c4[C@]2(O)[C@H](O)[C@H](C(=O)N(C)C)[C@H]3c2ccccc2)cc1,91.8% (active),93.5% (active),92.8% (active),91.5% (active),91.3% (active),91.1% (active)
COc1cc2c(cc1OC)C(=O)/C(=C/c1ccccc1)C2,-16.4%,-0.85%,-6.4%,15.2%,36%,9.6%
CCCCCCCCCCCCCCC[N+](C)(C)C,99.5% (active),99.3% (active),36.1%,99.2% (active),97.5% (active),99.5% (active)
COc1ccc(C=Nc2c(N)[nH]c(=S)[nH]c2=O)cc1,-15%,-12.8%,-4.15%,0.7%,-27.8%,-51.7%
COc1cc2c(c(OC)c1OC)-c1cccc(=O)cc1C(NC(C)=O)CC2 (configuration not stated),-3.65%,-14.2%,-3.35%,8.9%,-2.2%,21.1%
Clc1cccc(-c2sc(-c3cccs3)cc2Cc2cccs2)c1,-42.8%,-39.8%,-29.4%,2.2%,-9.2%,-14.5%
O=C(c1cccc([N+](=O)[O-])c1)c1cccs1,6.6%,-7.2%,-9.05%,4.3%,-5.2%,-4.05%

SMILES,growth inhibition [1],growth inhibition [2],growth inhibition [3],growth inhibition [4],growth inhibition [5],growth inhibition [6]
C/[N+]([O-])=N/COC1OC(COC2OCC(O)C(O)C2O)C(O)C(O)C1O (configuration not stated),7.5%,-0.4%,25.6%,13.8%,8.85%,3.7%
O=C1NC(=O)C2C3CCC(C3)C12 (configuration not stated),13.6%,-6.15%,-7.65%,-41.8%,4.65%,0.4%
Cc1nn(C(=O)c2cccnc2)c(-c2ccccc2)c1N=Nc1ccc(C(=O)O)cc1,-16.5%,11.2%,4.65%,29.4%,-2.8%,18.8%
CN(C)c1ccc(/C=C/c2ccccc2)cc1,-3.6%,-6.15%,-8.95%,-15.1%,-16.2%,1.55%
NC(=O)C(=O)N/N=C(\CC1(O)C(=O)Nc2ccccc21)c1ccc2ccccc2c1 (configuration not stated),17.4%,16.5%,7.5%,48.5%,35%,12.1%
CCCCC(/C=C\C(=O)O)CC (configuration not stated),29.7%,-6.1%,-11.8%,5.05%,5.75%,14.4%
CCCC(=O)OC(C)CC(C)C (configuration not stated),6%,-13.7%,-12.2%,-10.8%,2.2%,1.95%
C[N+](C)([O-])Cc1cccc(NC(=O)c2ccc(C(=O)Nc3cccc(C[N+](C)(C)[O-])c3)cc2)c1,-4.3%,1.25%,-8.2%,1.3%,-12.8%,-7.95%
O=C(O)COc1c2occc2cc2ccc(=O)oc12,7.9%,-12.4%,22.7%,1.55%,-3.1%,6%
Nc1cc(C(=O)O)ccc1Cl,-9.7%,-8.1%,-18.9%,-88.8%,-12.2%,-5.4%
O=[N+]([O-])c1ccc(Oc2cccc3ccccc23)c([N+](=O)[O-])c1,4.75%,8.55%,18.5%,-82.5%,29.1%,38.8%
O=[N+]([O-])c1ccc(S(=O)(=O)c2ccc(N=Cc3ccc(C=Nc4ccc(S(=O)(=O)c5ccc([N+](=O)[O-])cc5)cc4)cc3)cc2)cc1,6.85%,3.25%,1.15%,-5.45%,-4.55%,-5.85%
Cc1cccc(C)c1NC(=O)Nc1ccc(C(=O)O)cc1,-8.6%,31.7%,2.5%,-15.8%,22.6%,11.4%
CC(=O)N=Cc1c(O)[nH]c2ccccc12,36.9%,11.7%,0.5%,6.85%,8.3%,0.45%
COc1ccc(C(c2ccc(N(Cc3ccccc3)Cc3ccccc3)cc2NC(C)=O)c2ccc(N(Cc3ccccc3)Cc3ccccc3)cc2NC(C)=O)cc1OC,5.75%,-5.25%,-19.9%,-8.55%,-6.1%,26.7%
Cc1ccc(NC(=O)CSc2nnc(Cc3ccccc3)o2)c(C)c1,-26.8%,-63.2%,-57.8%,-22.8%,-3.3%,-54.9%
O=S(=O)(Nc1nccs1)c1ccc(NCc2c3ccccc3nc3ccccc23)cc1,62.2%,54.7%,42.3%,30%,17.7%,49.5%
O=S(=O)(O)c1ccc2c(N=Nc3cccc4ccccc34)c(O)c(S(=O)(=O)O)cc2c1,-2.35%,4.9%,-21.3%,41.2%,-17.8%,23.1%
